Data reported in the supplement of paper PMC13380429.
A number with no mark means an inactive call.

System: Vero E6 infected with SARS-CoV-2
Assay: inhibition of SARS-CoV-2 cytopathic effect; higher = more antiviral protection, active = above 15
Conditions: 48 h

Structure (SMILES) | inhibition of SARS-CoV-2 cytopathic effect (1 nM) | inhibition of SARS-CoV-2 cytopathic effect (8.33 nM) | inhibition of SARS-CoV-2 cytopathic effect (100 nM) | inhibition of SARS-CoV-2 cytopathic effect (833.33 nM) | inhibition of SARS-CoV-2 cytopathic effect (10000 nM)
CCOC(=O)[C@H](CCc1ccccc1)N[C@@H](C)C(=O)N1Cc2cc(OC)c(OC)cc2C[C@H]1C(=O)O [moexipril] | -1.91% | 1.34% | -0.63% | -0.22% | 0.1%
CNC(=O)c1c(C)oc2cc(Oc3ncnc4cc(OC)c(OC)cc34)ccc12 [fruquintinib] | 2.39% | -2.79% | -1.12% | -3.32% | -0.11%
CC(C)(C)CC(C)(C)c1ccc(O)c(Cc2ccc(Cl)cc2Cl)c1 [clofoctol] | 3.11% | 0.06% | 2.41% | 3.05% | -0.97%
CCCN(C/C=C/I)[C@H]1CCc2ccc(O)cc2C1 [7-hydroxy-PIPAT] | -0.76% | 0.14% | -1.03% | -0.19% | -1.39%
C#Cc1cccc(Nc2ncnc3cc(OC)c(OCCCCCCC(=O)NO)cc23)c1 | 1.1% | 5.38% | -0.94% | -6.89% | -28%
CCc1nc(C(N)=O)c(Nc2ccc(N3CCC(N4CCN(C)CC4)CC3)c(OC)c2)nc1NC1CCOCC1 [gilteritinib] | 0.28% | 0.02% | -2.49% | -0.11% | 10.3%
Nc1c(-c2cccc(C(F)(F)F)c2)nsc1C(=O)O [amflutizole] | -1.13% | 0.29% | -1.28% | 0.87% | 1.39%
Oc1ccc(-c2nc3cc(O)cc(Br)c3o2)cc1 | 0.68% | 1.49% | 2.09% | 4.89% | 2.95%
COc1ccc(CNC(=O)c2cc(-c3cncc(C)c3)ncc2-c2nccs2)nc1OC | 1.93% | 4.06% | 1.64% | -9.94% | 3.12%
O=c1ccn([C@@H]2O[C@H](COP(=O)(O)OP(=O)(O)OP(=O)(O)O)[C@@H](O)[C@H]2O)c(=O)[nH]1 | -0.655% | 1.84% | 3.83% | 2.04% | -0.735%
Cc1c(C)c2c(c(C)c1OC(=O)CCC(=O)O)CC[C@@](C)(CCC[C@H](C)CCC[C@H](C)CCCC(C)C)O2 [D-alpha-tocopheryl-succinate] | -5.51% | -5.87% | -7.06% | -5.36% | -2.64%
COC(=O)c1c(C)[nH]c(C)c1C(=O)c1ccccc1Cc1ccccc1 | 1.06% | -1.02% | 0.4% | -3.62% | -3.09%
C[C@]12CCC(=O)C=C1C=C[C@@H]1[C@@H]2CC[C@@]2(C)[C@H]1CC[C@@]2(O)CCC(=O)O [potassium-canrenoate] | -4.66% | -2.95% | 2.67% | 3.81% | 0.36%
CNC(=O)O[C@H]1COc2ccc(N3CCN(C4COC4)CC3)cc2[C@@H]1NC(=O)c1ccc(F)cc1 | 1.12% | -0.75% | -1.06% | 0.34% | 1.4%
CCCCc1nc(-c2ccc(OCCCN(CC)CC)cc2)cn1-c1ccc(Oc2ccc(Cl)cc2)cc1 [azeliragon] | 0.74% | -0.49% | 1.43% | 1.68% | -13.2%
CCCCc1oc2ccc(NS(C)(=O)=O)cc2c1C(=O)c1ccc(OCCCN(CCCC)CCCC)cc1 [dronedarone] | 3.27% | 1.28% | -0.45% | 4.57% | 29.3% (active)
O=C(O)CCCc1ccc(N(CCCl)CCCl)cc1 [chlorambucil] | -0.23% | 0.88% | -0.7% | -1.67% | -0.16%
OC[C@@H](O)[C@@H](O)[C@@H](O)CO [ribitol] | 2.52% | 3.83% | 1.9% | 3.1% | 1.14%
COc1ccc(C[C@H]2NC[C@H](O)[C@H]2OC(C)=O)cc1 [anisomycin] | 3.91% | 6% | 44.2% (active) | 7.95% | -30.6%
CN1C(=O)C(Cc2c[nH]c3ccccc23)NC1=S (stereo not given) [necrostatin-1] | 1.27% | -1.34% | 2.85% | 1.03% | 1.43%

Structure (SMILES) | inhibition of SARS-CoV-2 cytopathic effect (1 nM) | inhibition of SARS-CoV-2 cytopathic effect (8.33 nM) | inhibition of SARS-CoV-2 cytopathic effect (100 nM) | inhibition of SARS-CoV-2 cytopathic effect (833.33 nM) | inhibition of SARS-CoV-2 cytopathic effect (10000 nM)
Cc1ccccc1NC(=N)Nc1ccccc1C [ditolylguanidine] | 1.39% | 1.77% | -1.06% | -2.29% | -0.63%
CN1CCN(CCOc2cc(OC3CCOCC3)c3c(Nc4c(Cl)ccc5c4OCO5)ncnc3c2)CC1 [saracatinib] | 0.37% | -0.91% | 0.04% | -7% | -12.3%
Fc1ccc(-n2cc(CCCCN3CCC4(CC3)OCc3ccccc34)c3ccccc32)cc1 [siramesine] | 0.05% | 1.88% | 1.49% | 4.24% | 28.7% (active)
C[C@@H](N)c1ccc(C(=O)Nc2ccnc3[nH]ccc23)cc1 | 0.69% | -1.06% | 0.35% | -5.51% | -13.4%
O=C(CN1CCN(C(=O)c2ccco2)CC1)Nc1cc(C(F)(F)F)ccc1Cl | 0.23% | -4.63% | -0.17% | 1.03% | 5.23%
CC(=O)NCCc1c(Cc2ccccc2)[nH]c2ccccc12 [luzindole] | 5.27% | 4.35% | 1.82% | 3.18% | 3.21%
CC1(C)C[C@@H]1C(=O)N/C(=C\CCCCSC[C@H](N)C(=O)O)C(=O)O [Cilastatin Sodium] | 1.3% | 3.44% | -0.05% | -0.19% | -0.52%
CCOC(=O)OC(C)OC1=C(C(=O)Nc2ccccn2)N(C)S(=O)(=O)c2ccccc21 (stereo not given) [ampiroxicam] | 1.01% | -0.58% | 1.16% | 2.1% | 2.74%
CNC(=O)c1ccccc1Nc1nc(Nc2ccc(N3CCOCC3)cc2OC)ncc1Cl | -0.14% | -2.52% | -2.14% | -3.76% | -10.9%
COc1cc(C#N)ccc1S(=O)(=O)Nc1ccc2c(c1)cc(C)c(=O)n2C | -2.94% | 1.53% | 0.3% | -4.02% | -0.1%
COc1ccc(Nc2ncnc3ccc(OC)cc23)cc1 | 4.07% | 6.4% | 6.26% | 1.4% | -3.12%
CN(C)CCCN1c2ccccc2CCc2ccccc21 [imipramine] | -4.38% | 1.76% | -1.33% | -2.74% | -4.2%
CN1CCc2nc(C(=O)N[C@@H]3C[C@@H](C(=O)N(C)C)CC[C@@H]3NC(=O)C(=O)Nc3ccc(Cl)cn3)sc2C1 [edoxaban] | -1.16% | -1.57% | -1.51% | -3.37% | -1.69%
CCCCCCCCCCCCCCCC(=O)OC[C@H](O)[C@H]1OC(=O)C(O)=C1O [L-ascorbyl-6-palmitate] | 2.02% | 0.04% | 0.01% | 0.96% | -0.63%
OCCOCCN1CCN(C(c2ccccc2)c2ccc(Cl)cc2)CC1 (stereo not given) [hydroxyzine] | 1.41% | 0.93% | 1.56% | -1.88% | -4.3%
COc1cc(OC)c(/C=C2/C(=O)Nc3ccccc32)c(OC)c1 | 2.03% | 1.86% | 2.55% | 1.29% | -1.88%
O=C1c2cccc(O)c2C(=O)c2c(O)cc(CO)cc21 [aloe-emodin] | -3.13% | -0.39% | -0.52% | -3% | -2.43%
Cc1cc(Cn2cnc3c2C[C@@H](C(=O)O)N(C(=O)C(c2ccccc2)c2ccccc2)C3)ccc1N(C)C | -2.45% | -1.75% | -3.61% | -1.45% | 0.19%
CN[C@H](C(=O)N[C@H](C(=O)N(C)[C@H](/C=C(\C)C(=O)O)C(C)C)C(C)(C)C)C(C)(C)c1ccccc1 [taltobulin] | -0.53% | -1.55% | -0.97% | -1.63% | -1.03%
